This note sets out measurements from PubChem BioAssay (EPA / NIEHS).

Common to all, as to conditions: mRNA level, 48 h; actives raise or lower the signal
Read-out in one assay: MYC, MYC (gene 4609)
The experiment in a line: LTEA_HepaRG_MYC: Life Technologies and Expression Analysis (LTEA) Assay for MYC using HepaRG (AID 2283518). The gist of the method: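 HepaRG, ~100,000 cells/well, collagen I; 48 h plating; serum-free induction medium; 48 h dosing, duplicate, 100 uM top, half-log, 0.5% DMSO; total RNA → qRT-PCR MYC; gain/loss fit vs DMSO.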

Read-out in assay [1]: Paternally Expressed 10 (PEG10), PEG10 (gene 23089)
Kind of assay: LTEA_HepaRG_PEG10: Life Technologies and Expression Analysis (LTEA) Assay for Paternally Expressed 10 (PEG10) using HepaRG (AID 2283520). The essentials: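 HepaRG, 48 h post-plating → serum-free induction medium → 48 h chemical exposure (duplicate, 8-pt, max 100 uM, half-log, 0.5% DMSO) → lysis in RLT → TaqMan qRT-PCR for PEG10, ACTB/GAPDH/POLR2A normalisation.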

Read-out in assay [2]: Nuclear factor NF-kappa-B p105 subunit (Homo sapiens) (UniProt P19838)
The experiment in a line: LTEA_HepaRG_NFKB1: Life Technologies and Expression Analysis (LTEA) Assay for Nuclear Factor Kappa B Subunit 1 (NFKB1) using HepaRG (AID 2283521).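 For outcome: differentiated human HepaRG liver cells in serum-free induction medium.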 The gist of the method:
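NFKB1 transcript was measured by TaqMan qRT-PCR on Fluidigm arrays, normalised to three housekeeping genes and fitted in both directions against 0.5% DMSO. HepaRG cells were dosed in duplicate for 48 h in serum-free induction medium, eight half-log steps from 100 uM.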

Read-out in assay [3]: Protein phosphatase 2A (PPP2R4), PTPA (gene 5524)
The experiment in a line: LTEA_HepaRG_PPP2R4: Life Technologies and Expression Analysis (LTEA) Assay for Protein phosphatase 2A (PPP2R4) using HepaRG (AID 2283522). The gist of the method: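 Readout is PPP2R4 transcript level by microfluidic qRT-PCR after 48 h chemical treatment of human HepaRG liver cells. Concentrations spanned 100 uM downward in half-log steps; gain or loss of signal was fitted relative to DMSO.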

Read-out in assay [4]: Phosphatase and tensin (PTEN), PTEN (gene 5728)
The experiment in a line: LTEA_HepaRG_PTEN: Life Technologies and Expression Analysis (LTEA) Assay for Phosphatase and tensin (PTEN) using HepaRG (AID 2283523). The essentials:
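Read-out is PTEN transcript level by multiplexed TaqMan qRT-PCR after 48 h chemical treatment of human HepaRG cultures in serum-free induction medium. Concentrations spanned 100 uM downward in half-log steps, 0.5% DMSO throughout; activity fitted in both directions against vehicle.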

Read-out in assay [5]: solute carrier (SLC22A1), SLC22A1 (gene 6580)
The experiment in a line: LTEA_HepaRG_SLC22A1: Life Technologies and Expression Analysis (LTEA) Assay for solute carrier (SLC22A1) using HepaRG (AID 2283524).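 For AC50: differentiated human HepaRG liver cells in serum-free induction medium.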 The gist of the method: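 HepaRG (human liver line), 48 h dosing in serum-free induction medium; 8 conc., half-log down from 100 uM, 0.5% DMSO vehicle, duplicates. Endpoint: SLC22A1 mRNA, qRT-PCR, housekeeping-normalized; gain/loss fit vs DMSO.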

Read-out in assay [6]: Pyruvate Dehydrogenase Kinase 4 (PDK4), PDK4 (gene 5166)
Kind of assay: LTEA_HepaRG_PDK4: Life Technologies and Expression Analysis (LTEA) Assay for Pyruvate Dehydrogenase Kinase 4 (PDK4) using HepaRG (AID 2283525). The gist of the method:
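In this multiplexed human HepaRG expression assay, cells are treated 48 h with test chemicals across an eight-point range starting at 100 uM. PDK4 mRNA changes, normalized to ACTB/GAPDH/POLR2A, are fitted in both directions relative to vehicle.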

Read-out in assay [7]: NAD(P)H dehydrogenase [quinone] 1 (NQO1), NQO1 (gene 1728)
The experiment in a line: LTEA_HepaRG_NQO1: Life Technologies and Expression Analysis (LTEA) Assay for NAD(P)H dehydrogenase [quinone] 1 (NQO1) using HepaRG (AID 2283526). The essentials:
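HepaRG, 48 h post-plating → serum-free induction medium → test chemical 48 h (duplicate, 100 uM top, half-log x8, 0.5% DMSO) → RNA isolation → qRT-PCR, ACTB/GAPDH/POLR2A normalization; bidirectional curve fit vs DMSO baseline.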

Read-out in assay [8]: Nuclear factor erythroid 2-related factor 2 (Homo sapiens) (UniProt Q16236)
The experiment in a line: LTEA_HepaRG_NFE2L2: Life Technologies and Expression Analysis (LTEA) Assay for Nuclear factor erythroid 2-related factor 2 (NFE2L2) Transcription Factor using HepaRG (AID 2283527). The essentials:
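Transcript level of NFE2L2 is the read-out, measured by microfluidic TaqMan qRT-PCR and normalized to three housekeeping genes. Human HepaRG cultures received test chemical for 48 h at up to 100 uM in half-log steps. Gain or loss of signal is fitted relative to 0.5% DMSO.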

Read-out in assay [9]: succinate dehydrogenase complex iron sulfur subunit B (SDHB), SDHB (gene 6390)
Kind of assay: LTEA_HepaRG_SDHB: Life Technologies and Expression Analysis (LTEA) Assay for succinate dehydrogenase complex iron sulfur subunit B (SDHB) using HepaRG (AID 2283528). The essentials:
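SDHB transcript level read by TaqMan qRT-PCR, housekeeping-normalised (ACTB, GAPDH, POLR2A), after 48 h chemical treatment of plated HepaRG cells; eight concentrations top 100 uM, half-log steps, 0.5% DMSO, duplicates; fitted both directions against DMSO.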

Read-out in assay [10]: Signal transducer and activator of transcription 3 (Homo sapiens) (UniProt P40763)
The experiment in a line: LTEA_HepaRG_STAT3: Life Technologies and Expression Analysis (LTEA) Assay for Signal transducer and activator of transcription (STAT3) using HepaRG (AID 2283529). The essentials:
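Read-out is STAT3 mRNA level by qRT-PCR, normalized to three housekeeping genes, in human HepaRG liver cells treated for 48 h. Concentrations ran from 100 uM downward in half-log steps; curves were fitted for gain or loss relative to 0.5% DMSO.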

Read-out in assay [11]: solute carrier (SLCO1B1), SLCO1B1 (gene 10599)
The experiment in a line: LTEA_HepaRG_SLCO1B1: Life Technologies and Expression Analysis (LTEA) Assay for solute carrier (SLCO1B1) using HepaRG (AID 2283530). The essentials:
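HepaRG, serum-free induction medium, 48 h dosing, 8-pt half-log from 100 uM, 0.5% DMSO vehicle, duplicates. Readout: SLCO1B1 mRNA, qRT-PCR, ACTB/GAPDH/POLR2A normalization; up or down fit vs DMSO.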

Read-out in assay [12]: sulfotransferase 2A1 (SULT2A1), SULT2A1 (gene 6822)
Kind of assay: LTEA_HepaRG_SULT2A1: Life Technologies and Expression Analysis (LTEA) Assay for sulfotransferase 2A1 (SULT2A1) using HepaRG (AID 2283531). The gist of the method: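 Transcript levels of SULT2A1, quantified by qRT-PCR and normalized to three housekeeping genes, serve as the readout. Human HepaRG cultures receive test chemicals for 48 h at up to 100 uM in half-log steps, with 0.5% DMSO vehicle.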

Read-out in assay [13]: Transforming Growth Factor (TGFA), TGFA (gene 7039)
Kind of assay: LTEA_HepaRG_TGFA: Life Technologies and Expression Analysis (LTEA) Assay for Transforming Growth Factor (TGFA) using HepaRG (AID 2283532). The gist of the method:
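HepaRG (human liver line), 48 h exposure, 8 conc. half-log down from 100 uM, 0.5% DMSO vehicle, duplicates; serum-free induction medium. TGFA mRNA by TaqMan qRT-PCR, ACTB/GAPDH/POLR2A normalization; gain/loss fit vs DMSO.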

Read-out in assay [14]: Transforming Growth Factor (TGFB1), TGFB1 (gene 7040)
Kind of assay: LTEA_HepaRG_TGFB1: Life Technologies and Expression Analysis (LTEA) Assay for Transforming Growth Factor (TGFB1) Transporter using HepaRG (AID 2283533). The gist of the method:
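HepaRG, 48 h post-plating, switched to serum-free induction medium; chemicals 100 uM top, half-log, 8 pts, 0.5% DMSO, dup; 48 h exposure; RNA → Fluidigm TaqMan qRT-PCR; norm ACTB/GAPDH/POLR2A; bidirectional fit vs DMSO.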

Read-out in assay [15]: Tumor necrosis factor receptor 1 (TNFRSF1A), TNFRSF1A (gene 7132)
The experiment in a line: LTEA_HepaRG_TNFRSF1A: Life Technologies and Expression Analysis (LTEA) Assay for Tumor necrosis factor receptor 1 (TNFRSF1A) using HepaRG (AID 2283535). The gist of the method: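 Read-out is TNFRSF1A transcript level by TaqMan qRT-PCR, normalized to three housekeeping genes, scored as gain or loss of signal versus 0.5% DMSO. Human HepaRG cells received test chemicals for 48 h at up to 100 uM (half-log series).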

Read-out in assay [16]: Thyroid Hormone Responsive (THRSP), THRSP (gene 7069)
Kind of assay: LTEA_HepaRG_THRSP: Life Technologies and Expression Analysis (LTEA) Assay for Thyroid Hormone Responsive (THRSP) using HepaRG (AID 2283536). The essentials: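 mRNA induction or loss relative to 0.5% DMSO vehicle was fitted bidirectionally across an eight-point curve whose highest exposure was 100 uM. Human HepaRG liver cells received chemicals in duplicate over 48 h before RNA extraction.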

Read-out in assay [17]: Cellular tumor antigen p53 (Homo sapiens) (UniProt P04637)
The experiment in a line: LTEA_HepaRG_TP53: Life Technologies and Expression Analysis (LTEA) Assay for Tumor Protein P53 (TP53) using HepaRG (AID 2283537). The essentials: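 TP53 transcript measured by qRT-PCR, normalized to three housekeeping genes, after 48 h treatment of human HepaRG cultures with chemicals from 100 uM downward in half-log steps (0.5% DMSO vehicle, serum-free induction medium). Up- or down-regulation fitted against DMSO.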

Read-out in the next assay: TIMP1, TIMP1 (gene 7076)
Kind of assay: LTEA_HepaRG_TIMP1: Life Technologies and Expression Analysis (LTEA) Assay for TIMP1 using HepaRG (AID 2283534).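 Note: TaqMan qRT-PCR signal normalized to ACTB GAPDH and POLR2A housekeeping genes.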 The gist of the method: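 Readout is TIMP1 mRNA level measured by qRT-PCR and normalized to three housekeeping genes. Human HepaRG cells were treated for 48 h in duplicate at eight concentrations up to 100 uM (0.5% DMSO); gain or loss fitted against DMSO.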

Active and inactive are the calls of the source. Rule for the calls: active = hit-call score of the fitted dose curve at least 0.9, where 1 is the maximum; inactive = score below 0.9.

Nuclear factor erythroid 2-related factor 2 (Homo sapiens), sequence (Q16236 whole entry, looked up): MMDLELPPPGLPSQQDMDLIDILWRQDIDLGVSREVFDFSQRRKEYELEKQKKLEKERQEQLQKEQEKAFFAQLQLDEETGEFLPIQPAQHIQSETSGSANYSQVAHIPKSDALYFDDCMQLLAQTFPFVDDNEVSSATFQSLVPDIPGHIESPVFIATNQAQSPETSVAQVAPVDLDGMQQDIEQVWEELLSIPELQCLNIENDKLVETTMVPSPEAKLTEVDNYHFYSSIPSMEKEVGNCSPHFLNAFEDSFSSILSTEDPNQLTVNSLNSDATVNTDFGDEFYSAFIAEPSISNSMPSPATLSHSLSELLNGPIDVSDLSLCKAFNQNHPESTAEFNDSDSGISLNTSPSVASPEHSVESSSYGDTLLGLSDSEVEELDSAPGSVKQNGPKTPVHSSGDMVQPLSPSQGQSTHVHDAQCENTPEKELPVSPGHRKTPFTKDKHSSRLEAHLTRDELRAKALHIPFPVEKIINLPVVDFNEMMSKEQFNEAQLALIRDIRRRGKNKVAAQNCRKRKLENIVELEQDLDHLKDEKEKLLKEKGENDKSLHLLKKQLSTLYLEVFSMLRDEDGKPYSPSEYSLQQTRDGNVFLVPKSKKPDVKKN
Nuclear factor NF-kappa-B p105 subunit (Homo sapiens), sequence (P19838 whole entry, looked up): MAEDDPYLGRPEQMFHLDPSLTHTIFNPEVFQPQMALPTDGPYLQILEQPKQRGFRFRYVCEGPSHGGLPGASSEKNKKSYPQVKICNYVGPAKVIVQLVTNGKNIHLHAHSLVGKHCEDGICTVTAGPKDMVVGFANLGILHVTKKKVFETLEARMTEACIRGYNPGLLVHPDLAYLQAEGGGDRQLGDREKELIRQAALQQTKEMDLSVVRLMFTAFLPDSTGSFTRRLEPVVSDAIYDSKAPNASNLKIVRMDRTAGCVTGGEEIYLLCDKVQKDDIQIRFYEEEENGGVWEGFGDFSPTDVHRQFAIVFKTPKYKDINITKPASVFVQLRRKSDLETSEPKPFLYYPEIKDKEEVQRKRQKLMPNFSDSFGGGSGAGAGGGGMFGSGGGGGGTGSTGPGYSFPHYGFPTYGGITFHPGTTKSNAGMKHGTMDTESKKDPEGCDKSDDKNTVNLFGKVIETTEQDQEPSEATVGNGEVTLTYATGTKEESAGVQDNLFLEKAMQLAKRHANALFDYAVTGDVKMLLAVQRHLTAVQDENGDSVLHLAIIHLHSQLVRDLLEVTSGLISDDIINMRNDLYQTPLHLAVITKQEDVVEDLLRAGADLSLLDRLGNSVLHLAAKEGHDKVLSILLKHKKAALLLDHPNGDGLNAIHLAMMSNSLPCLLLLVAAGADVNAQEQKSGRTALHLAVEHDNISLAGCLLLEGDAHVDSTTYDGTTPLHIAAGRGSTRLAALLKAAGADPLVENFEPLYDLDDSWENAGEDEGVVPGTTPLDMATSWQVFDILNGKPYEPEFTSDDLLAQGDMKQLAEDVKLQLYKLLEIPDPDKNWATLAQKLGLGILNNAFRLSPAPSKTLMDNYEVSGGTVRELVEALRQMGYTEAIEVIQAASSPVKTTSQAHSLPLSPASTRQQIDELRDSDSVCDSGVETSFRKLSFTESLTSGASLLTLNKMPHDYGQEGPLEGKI
Signal transducer and activator of transcription 3 (Homo sapiens), sequence (P40763 whole entry, looked up): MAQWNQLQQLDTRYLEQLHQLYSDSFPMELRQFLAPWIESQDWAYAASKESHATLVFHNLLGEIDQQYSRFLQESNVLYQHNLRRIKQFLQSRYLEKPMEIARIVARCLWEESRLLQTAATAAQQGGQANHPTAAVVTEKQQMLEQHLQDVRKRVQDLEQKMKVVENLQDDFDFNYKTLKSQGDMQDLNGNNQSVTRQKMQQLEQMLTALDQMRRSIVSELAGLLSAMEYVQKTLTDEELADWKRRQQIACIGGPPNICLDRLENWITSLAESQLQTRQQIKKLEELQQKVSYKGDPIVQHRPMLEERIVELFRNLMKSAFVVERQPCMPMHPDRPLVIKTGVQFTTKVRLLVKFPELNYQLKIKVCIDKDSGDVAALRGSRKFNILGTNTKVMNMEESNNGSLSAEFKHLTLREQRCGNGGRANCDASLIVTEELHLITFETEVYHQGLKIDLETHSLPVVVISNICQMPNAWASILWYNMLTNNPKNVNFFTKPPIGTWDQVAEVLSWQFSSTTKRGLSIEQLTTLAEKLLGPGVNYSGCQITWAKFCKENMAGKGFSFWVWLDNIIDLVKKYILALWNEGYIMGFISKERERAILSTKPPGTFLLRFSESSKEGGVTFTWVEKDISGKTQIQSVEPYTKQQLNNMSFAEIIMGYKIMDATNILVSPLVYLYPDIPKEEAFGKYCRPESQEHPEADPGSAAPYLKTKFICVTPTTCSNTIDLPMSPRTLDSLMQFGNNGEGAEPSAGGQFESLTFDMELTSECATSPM
Cellular tumor antigen p53 (Homo sapiens), sequence (P04637 whole entry, looked up): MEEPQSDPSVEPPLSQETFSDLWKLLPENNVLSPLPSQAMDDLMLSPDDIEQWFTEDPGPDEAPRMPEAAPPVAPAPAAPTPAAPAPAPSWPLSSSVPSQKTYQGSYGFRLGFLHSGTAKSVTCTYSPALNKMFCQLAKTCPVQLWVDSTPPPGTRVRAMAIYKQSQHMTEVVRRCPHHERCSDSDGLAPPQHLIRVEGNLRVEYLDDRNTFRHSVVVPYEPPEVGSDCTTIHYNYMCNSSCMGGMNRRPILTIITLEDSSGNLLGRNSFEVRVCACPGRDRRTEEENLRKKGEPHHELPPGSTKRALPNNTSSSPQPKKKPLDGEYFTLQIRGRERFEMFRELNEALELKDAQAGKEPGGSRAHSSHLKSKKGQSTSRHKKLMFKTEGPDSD

In the case of `Cc1cc(Cc2ccc(N)c(C)c2)ccc1N`, the outcome is “inactive” with MYC, MYC (gene 4609); “inactive” in assay [1]; “inactive” in [2]; “inactive” in assay [3]; “inactive” in assay [4]; “inactive” in assay [5]. Also, the molecule was called inactive in assay [6], in assay [7], in assay [8], in assay [9], in [10] and in assay [11]. In addition, the outcome in assay [12], in assay [13], in assay [14], in assay [15], in [16] and in [17] was inactive.
With `COc1ccc(OC(F)(F)F)cc1CN[C@H]1CCCN[C@H]1c1ccccc1`, the AC50 with MYC, MYC (gene 4609) was 7.25 µM (active); in [1] it was 55.2 µM (active); in [3], 90 µM (active); in [5] it was 50 µM (active); in assay [8], 14.7 µM (active); in assay [10], 73.4 µM (active). Moreover, the AC50 in assay [12] is 81.2 µM (active); in assay [15], 93.1 µM (active); in assay [17], 77.7 µM (active). Besides, the result in [2], in assay [6], in assay [7], in assay [9], in assay [11] and in assay [13] was inactive. Also, the outcome in assay [14] was “inactive”; with TIMP1, TIMP1 (gene 7076), “inactive”; in assay [16], “inactive”.
In the case of `NC(=Nc1ccccc1)Nc1ccccc1`, the outcome was “inactive” with MYC, MYC (gene 4609); “inactive” in assay [3]; “inactive” in [4]; “inactive” in assay [5]; “inactive” in assay [6]; “inactive” in assay [7]. For the same molecule, the molecule was classed as inactive in assay [8], in assay [9], in assay [10], in assay [11], in assay [12] and in assay [13]. The molecule was called inactive in assay [14], in [15] and in assay [17]. For the same molecule, the AC50 in assay [1] is 19.3 µM (active); in [16], 12.8 µM (active).
In the case of `CN(C)C(=O)NC1(c2ccccc2)CCN(CCC[C@]2(c3ccc(Cl)c(Cl)c3)CCCN(C(=O)c3ccccc3)C2)CC1`, the AC50 was 12.5 µM (active) in [1]; 21.3 µM (active) in assay [2]; 21.2 µM (active) in assay [3]; 23.8 µM (active) in assay [5]; 19.2 µM (active) in [6]; 21.7 µM (active) in assay [7]. The values for the AC50 in assay [11], in assay [12] and in [14] were 19.5 µM (active), 19.4 µM (active) and 9.26 µM (active), respectively. Moreover, the molecule was classed as inactive in assay [4], in [9], in [10], in assay [13], in [15] and in assay [16]. Moreover, the call in assay [17] was inactive.
